Tau fibril ThT = qHTS for Inhibitors of Tau Fibril Formation, Thioflavin T Binding | Microtubule-associated protein tau (Homo sapiens), P10636 | recombinant tau K18 P301L, heparin-induced fibrillization, ThT fluorescence | Potency, µM (doses to about 57.4 µM), for the others: top-dose activity, negative = inhibition, actives largely listed as inhibitors | actives 2.1% (n = 270,000); also: potency is read from the fitted curve at half-maximal effect; nearly all actives have a fitted effect of over 55% in size
Target sequence (P10636 561-689 P618L limits assumed): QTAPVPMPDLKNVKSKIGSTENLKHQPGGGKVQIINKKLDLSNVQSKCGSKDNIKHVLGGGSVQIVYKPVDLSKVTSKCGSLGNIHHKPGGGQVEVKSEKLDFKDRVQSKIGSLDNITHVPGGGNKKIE
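ThT emission at 510 nm, taken 1 hr after adding 30 uM dye, quantifies aggregates formed when 20 uM heparin acts on human tau K18 P301L for 6 hr at 37 C.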
Tau FP inhib = qHTS for Inhibitors of Tau Fibril Formation, Fluorescence Polarization. Microtubule-associated protein tau (Homo sapiens), P10636. K18 P301L tau heparin fibrillization, Alexa594 FP, 6 h. Potency, µM (titrated, usually from 57.7 µM), for the others: top-dose activity, negative = inhibition, most hits filed as inhibitors. actives 0.39% (n = 280,000). AID 1468, 2008; also: potency is read from the fitted curve at half-maximal effect; nearly all actives have a fitted effect of over 55% in size
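Heparin (20 uM) drove fibril formation of recombinant tau K18 P301L, 15 uM unlabeled with 0.24 uM Alexa 594 label, for 6 hr at 37 C in 100 mM sodium acetate pH 7. Fluorescence polarization (555/632 nm) read 1 hr after 30 uM ThT.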
Tau fluor counter = Counterscreen qHTS for Inhibitors of Tau Fibril Formation, Fluorescence Polarization; actives 0.93% (n = 280,000); Potency, µM (top dose mostly 57.7 µM), for the others: at the highest dose activity change, negative = decrease; tau K18 P301L Alexa594 fluorescence, heparin fibrillization; also: potency is read from the fitted curve at half-maximal effect; nearly all actives have a fitted effect of over 55% in size
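Human tau K18 P301L (15 uM unlabeled, 0.24 uM Alexa 594-labeled) in 100 mM sodium acetate pH 7 with 20 uM heparin, 6 hr at 37 C. ThT 30 uM added, 1 hr ambient; Alexa 594 FP and total fluorescence read at 555/632 nm.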
Sfp inh = qHTS Assay for Inhibitors of Bacillus subtilis Sfp phosphopantetheinyl transferase (PPTase); Potency, µM, for the others: largest response in the series, negative = inhibition, actives largely listed as inhibitors; actives 3.5% (n = 310,000); Biochemical Sfp PPTase activity, qHTS; 4'-phosphopantetheinyl transferase ffp (Bacillus subtilis), Q9F4F7; AID 1490, 2009;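 also: the enzyme is Sfp with the accession as filed and its product quenches rhodamine fluorescence; potency is read from the fitted curve at half-maximal effect; 0% = enzyme reaction without inhibitor and -100% = no enzyme wells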
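Compounds were incubated with enzyme (final 15 nM) for 15 min at room temperature before substrate addition started the reaction. Fluorescence at 525 nm excitation, 598 nm emission was recorded immediately and after 30 minutes.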
Coupling enz = qHTS Assay for Inhibitors of Fructose-1,6-bisphosphate Aldolase from Giardia Lamblia: Coupling assay counterscreen | activity change, negative = inhibition, % at 58.2 µM, hits read low | coupling enzyme system counterscreen, AmpLite Red fluorescence | actives 0.67% (n = 290,000); in the data active = activity change below about -30%
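Counterscreen lacking aldolase: glyceraldehyde-3-phosphate coupling-enzyme reagent preincubated 10 min at RT with compound (at 57.5 uM final), then substrate/coupling system with AmpLite Red added; fluorescence read at 525/598 nm after 20 min RT.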
* = called active by the depositor; ? = inconclusive; . = not tested or not shown; [ ] = remark or other dose. An excerpt weighted towards active compounds, which were near 5.2% of everything screened. Unless noted, calls follow the shape of the dose curve; as a rule, active = well fitted curve in the direction sought with a large enough effect; inconclusive = small, poorly fitted or top-dose-only effect, or another doubt; inactive = no such curve, though single readings can be large; an effect the other way counts as inactive or inconclusive. Unless noted, % is scaled to controls: 0 for no effect and ±100 for the full control effect.

SMILES | Tau fibril ThT | Tau FP inhib | Tau fluor counter | Sfp inh | Coupling enz
O=C1Nc2cc(C(=O)N3CCC4(CC3)OCCO4)ccc2NC1CSCc1cccc(F)c1 (centres undefined) | . | . | . | 50.1µM* | .
C=C(C)C1Cc2c(ccc3c2OC2COc4cc(OC)c(OC)cc4C2C3=O)O1 (centres undefined) | ? | 11.2% | -26.8% | ? | -0.9
CCCCCCCCCOc1ccc2[nH]cc(CCN)c2c1 | ? | ? | 7.94µM*[quencher] | 50.1µM* | -1.3
CC(C)CN(CC(C)C)c1ccc(C=C2C(=O)NC(=S)NC2=O)cc1[N+](=O)[O-] | 25.1µM* | ? | ? | 20µM* | -18.8
C[C@@H](Cc1cccc(C(F)(F)F)c1)NCCCc1ccccc1 | 0.1% | -2.5% | -9.3% | -21.1% | 0.0
CCOP(=S)(OCC)Oc1ncn(-c2ccccc2)n1 | . | . | . | ? | 0.2
CN1[C@H]2CC(=O)C[C@@H]1[C@@H](O)C2 | . | . | . | ? | 0.2
COC1=CC(=O)O[C@H](/C=C/c2ccc3c(c2)OCO3)C1 | . | . | . | 18.1% | 4.7
CCCN1CCC[C@@H]2Cc3cn[nH]c3C[C@H]21 | -3.7% | -2.3% | -4.5% | ? | 0.2
Cc1cccc(-n2c(=S)[nH]c3ccccc3c2=O)n1 | 0.8% | -0.3% | 1.5% | 50.1µM* | 1.1
CN(C)C1C(=O)C(C(N)=O)=C(O)C2(O)C(=O)C3=C(O)c4c(O)cccc4C(C)(O)C3C(O)C12 (centres undefined) | . | . | . | 56.2µM* | -3.4
COc1ccc(N2C(=O)/C(=C/c3cc(C)n(-c4ccc(C)cn4)c3C)C(=O)NC2=S)c(OC)c1 | ? | -5.4% | -9.5% | 35.5µM* | -0.7
CN1CCc2cc(O)cc3c2C1Cc1ccc(O)c(O)c1-3 (centres undefined) | 15.8µM* | 39.8µM* | 17.8µM*[quencher] | 39.8µM* | .
Cc1cccc(-n2c(C)nc3ccccc3c2=O)n1 | -3.9% | 4.8% | -2.8% | 15.7% | 4.7
CC=C1C2C=C(C)CC1(N)c1ccc(=O)[nH]c1C2 (centres undefined) | 1.0% | -7.7% | 1.9% | 17.2% | .
CCCN1CCCC2Cc3nc(N)ncc3CC21 (centres undefined) | 1.1% | -2.0% | -2.2% | 19.1% | .
O=C(c1ccc2c(c1)N(Cc1ccccc1)CCS2)N1CCC2(CC1)OCCO2 | . | . | . | -2.3% | .
O=C1NC(=O)N(c2ccc3c(c2)OCO3)C(=O)/C1=C/c1ccsc1 | ? | -7.5% | -5.8% | 39.8µM* | -0.9
Cc1ccc(OCC(=O)N/N=C\c2ccc(O)c([N+](=O)[O-])c2)c([N+](=O)[O-])c1 | 12.6µM* | 6.1% | -21.7% | -8.4% | -0.7
COc1cc(N2CCOCC2)ccc1C=C1C(=O)NC(=O)NC1=O | -0.9% | 8.6% | -1.2% | 56.2µM* | -1.7
O=C1NC(=S)N(c2ccc(F)cc2)C(=O)/C1=C/c1ccco1 | . | . | . | 25.1µM* | -0.3
Cc1ccc(/C=C2\C(=O)NC(=S)N(c3cccc(F)c3)C2=O)o1 | . | . | . | 17.8µM* | 3.4
Cc1ccc(C(=O)Nc2c(C(=O)Nc3ccc(C)c(C)c3)sc3nc(C)cc(C)c23)cc1 | ? | -13.6% | ? | . | .
Cc1cc(N2CCNCC2)nc2ccccc12 | . | . | . | 4.0% | 0.3
O=C(O)CC1OCC=C2CN3CCC45C6=CC(=O)C(=O)C([N+](=O)[O-])=C6NC4C1C2CC35 (centres undefined) | 7.08µM* | ? | ? | 14.1µM* | -92.5*
SMILES | Tau fibril ThT | Tau FP inhib | Tau fluor counter | Sfp inh | Coupling enz
Oc1ccc2c3c1O[C@H]1c4oc5ccccc5c4C[C@]4(O)[C@H](C2)N(CC2CC2)CC[C@@]314 | -5.3% | 1.5% | -7.8% | -0.8% | 0.7
O=C1NC(=O)N(Cc2ccccc2Cl)C(=O)/C1=C/c1cccs1 | ? | -5.7% | 0.4% | 31.6µM* | 1.7
COc1cccc(CSc2nc(-c3ccccc3OC)nc3c2Cc2c(CO)cnc(C)c2O3)c1 | ? | -1.3% | -10.0% | . | .
CCOC(=O)c1ccc(-n2c(N)c(C(=O)NCC3CCCO3)sc2=S)cc1 (centres undefined) | -14.8% | 7.4% | -10.5% | 31.6µM* | -8.3
CN1C(=O)N(C)C(=O)C2(Cc3cc(N)ccc3N3CCN(c4ccccc4F)CC32)C1=O (centres undefined) | ? | ? | ? | 9.4% | -14.9
CCOC(=O)c1ccc(NC(=O)c2sc3nc4c(cc3c2N)N2CCC4CC2)cc1 | -3.1% | -10.3% | -23.2% | . | .
CCOc1ccc(N2C(=O)/C(=C/c3ccc(C)o3)C(=O)NC2=S)cc1 | . | . | . | 22.4µM* | 6.8
CCOc1ccccc1-n1c(O)c(C=Nc2c(C)n(C)n(-c3ccccc3)c2=O)c(=O)[nH]c1=O | 3.8% | -0.8% | 3.4% | -5.6% | -2.5
C=CC(C)(C)c1c2c(c(O)c3c(=O)c4ccc(O)c(O)c4oc13)C=CC(C)(C)O2 | ? | ? | 15.8µM*[quencher] | 11.3% | -6.8
O=C(CN1CCOCC1)c1ccc2cc[nH]c2c1 | ? | 1.9% | -11.6% | 50.1µM* | -0.7
CN(C)C1C(=O)C(C(N)=O)=C(O)[C@@]2(O)C(=O)C3=C(O)c4c(O)cccc4[C@@](C)(O)C3CC12 (some centres undefined) | ? | -4.6% | -24.7% | -30.2% | -21.0
CNc1ccc2oc(C[C@@H]3OC4(CC[C@@H]3C)O[C@H]([C@@H](C)C(=O)c3ccc[nH]3)[C@H](C)C[C@H]4C)nc2c1C(=O)O (some centres undefined) | 31.6µM* | ? | ? | 22.1% | .
C=C1C(=O)O[C@@H]2C[C@@H](C)[C@@H]3C4OC4C(=O)[C@@]3(C)[C@@H](O)[C@H]12 (some centres undefined) | 12.6µM* | 7.94µM* | -10.3% | -2.1% | 6.0
O=C1NC(=O)C(=Cc2ccc3c(c2)OCO3)C(=O)N1 | ? | ? | 1.8% | 50.1µM* | 1.0
O=C(CCCN1CCC2(CC1)C(=O)N(Cc1cccc(F)c1)CN2c1ccccc1)c1ccc(F)cc1 | ? | -7.8% | ? | 70.8µM* | -1.5
CC1CC2OC2/C=C\C=C/C(=O)Cc2c(Cl)c(O)cc(O)c2C(=O)O1 (centres undefined) | ? | -10.4% | -17.8% | -7.6% | 3.3
Cc1ccc(NC(=O)Nc2ccc3nc(N4CCN(C)CC4)cc(C)c3c2)cc1F | 14.1µM* | ? | 7.08µM*[quencher] | . | .
Cn1nc(OC(=O)Nc2ccc(Cl)cc2)cc1C(F)(F)F | -8.7% | ? | -19.2% | 5.4% | -1.4
C/C(=C\c1ccc(N(C)C)cc1)[N+](=O)[O-] | 12.6µM* | -5.6% | 14.1µM*[quencher] | -7.1% | 0.6
CCCNC(=O)c1c(N)n(Cc2ccc3c(c2)OCO3)c2nc3ccccc3nc12 | ? | ? | ? | 1.9% | -21.4
Cc1ccc(-c2cn3c(=S)[nH]nc3s2)cc1 | -19.3% | 1.3% | -16.8% | 35.5µM* | 0.9
